# Screens as filed in PubChem BioAssay.
# This is a sample that favours compounds with a hit; in the whole collection about 1.2% have one here.
# RGS16-Gao: RGS16-Galphao interaction regulator (human); bead-based flow cytometry RGS16-Galphao binding, fluorescence; actives lie on both sides; binding response (% of control), % at 10 µM; hit rate 0.38% among 220,000;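 also: Galphao activated by GDP with aluminum fluoride before binding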
# Target sequence (O15492 whole entry, looked up): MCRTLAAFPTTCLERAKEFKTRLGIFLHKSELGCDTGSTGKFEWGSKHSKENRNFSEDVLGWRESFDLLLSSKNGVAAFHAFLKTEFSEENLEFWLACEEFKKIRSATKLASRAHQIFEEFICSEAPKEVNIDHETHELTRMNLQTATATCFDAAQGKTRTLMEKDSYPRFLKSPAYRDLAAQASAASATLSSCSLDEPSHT
# Target sequence (P09471 whole entry, looked up): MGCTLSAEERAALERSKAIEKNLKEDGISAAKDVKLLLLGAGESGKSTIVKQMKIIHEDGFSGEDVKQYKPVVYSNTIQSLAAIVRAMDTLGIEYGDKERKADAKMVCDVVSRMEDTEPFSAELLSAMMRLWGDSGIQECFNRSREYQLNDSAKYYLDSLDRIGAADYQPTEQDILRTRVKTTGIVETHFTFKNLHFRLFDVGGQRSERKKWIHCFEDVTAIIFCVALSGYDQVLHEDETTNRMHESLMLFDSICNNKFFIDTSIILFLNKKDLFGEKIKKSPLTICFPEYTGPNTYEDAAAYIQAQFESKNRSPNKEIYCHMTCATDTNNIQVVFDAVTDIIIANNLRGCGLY
# RGS7-Gao: regulators of human RGS7-Galphao interaction; Multiplexed bead flow cytometry, RGS7-Galphao binding; actives lie on both sides; AID 1439; binding response (% of control), % at 10 µM; P09471; hit rate 0.35% among 220,000; in the data active = binding response below about 49% or above about 150%; inconclusive = no clear call, values can overlap the other calls; inactive = in between;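 also: fluorescent Galphao held in activated GDP-AlF4 state binding bead-coupled RGS7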
# Target sequence (P09471 whole entry, looked up): as above
# Avidin fluor: avidin bead compound fluorescence profile | fluorescence (KMESF) at 10 µM | hit rate 0.38% among 220,000 | Avidin beads, compound fluorescence 488/530 nm, flow cytometry; hits give high values; in the data active = fluorescence above about 47
# RGS4-Gao reg: human RGS4-Galphao interaction regulation. P09471. Multiplexed bead flow cytometry, RGS4-Galphao binding; actives lie on both sides. binding response (% of control), % at 10 µM. hit rate 0.33% among 220,000. AID 1415; in the data active = binding response below about 49% or above about 150%; inactive = in between;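 also: fluorescent Galphao activated with aluminum fluoride binding bead-coupled RGS4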
# GSH fluor: GSH bead compound fluorescence profile | GSH beads flow cytometry, compound fluorescence 488/530 nm; hits give high values | fluorescence (KMESF) at 10 µM | hit rate 0.25% among 190,000; in the data active = fluorescence above about 89;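 also: glutathione beads carrying GST-tagged Bcl family fusion proteins plus one bare bead set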
# RGS8-Gao reg: modulates binding of RGS8 to human Galphao; multiplexed bead flow cytometry; actives lie on both sides; P09471; hit rate 0.34% among 220,000; response (percent of control binding), % at 10 µM; in the data active = response below about 60% or above about 140%; inactive = in between;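 also: Galphao activated as the GDP aluminium fluoride complex binding bead-coupled RGS8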
# RGS4-Gao HTS: modulates binding between human RGS4 and Galphao; shares compounds with RGS16-Gao; multiplexed bead flow cytometry, RGS–Galpha-o binding; RGS4–Galpha-o binding response, % at 10 µM; hit rate 99% among 1,600;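 also: fluorescently labeled Galpha-o bound to GDP with aluminium fluoride binding biotinylated RGS beads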
# Avidin counter: counter-screen: compounds disrupting biotin binding to avidin beads; shares compounds with RGS16-Gao; streptavidin beads, fluorescein-biotin binding, flow cytometry; inhibition, % at 10 µM; 1,700 tested, under 10 active;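 active = inhibition above 50%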;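 also: median green fluorescence of gated singlet beads compared with DMSO control wells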
# RGS8-Gao confirm: confirmation of regulators of human RGS8-Galphao interaction | binding response (% of control), % at 10 µM | hit rate 3% among 1,700 | bead-based flow cytometry RGS8-Galphao binding, fluorescence; actives lie on both sides | shares compounds with RGS16-Gao | AID 1836; in the data active = binding response below about 72% or above about 130%; inactive = in between;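 also: Galphao activated as GDP AlF4 complex before binding bead RGS8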
# RGS7-Gao single: confirmation of regulators of human RGS7-Galphao interaction; shares compounds with RGS16-Gao; bead-based flow cytometry RGS7-Galphao binding; actives lie on both sides; response (percent of control binding), % at 10 µM; hit rate 7.8% among 1,700; AID 1837; in the data active = response below about 75% or above about 130%; inactive = in between;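 also: fluorescent Galphao activated with GDP and aluminum fluoride binding bead-coupled RGS7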
# RGS16-Gao conf: confirmation of regulators of human RGS16-Galphao interaction; bead-based flow cytometry, RGS16-Galphao binding; actives lie on both sides; AID 1838; shares compounds with RGS16-Gao; hit rate 4% among 1,700; response (% of control binding), % at 10 µM; in the data active = response below about 74% or above about 130%; inactive = in between;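 also: Galphao activated as the GDP aluminium fluoride complex binding bead-coupled RGS16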
# RGS4-Gao confirm: confirmation of regulators of human RGS4-Galphao interaction | shares compounds with RGS16-Gao | RGS4-Galphao binding, multiplexed bead flow cytometry; actives lie on both sides | binding response (% of control), % at 10 µM | hit rate 4% among 1,700 | AID 1840; in the data active = binding response below about 74% or above about 130%; inactive = in between
# RGS19-Gao single: RGS19-Galphao interaction regulation, single point confirmation; response (percent of control binding), % at 10 µM; shares compounds with RGS16-Gao; hit rate 5% among 1,700; bead-based flow cytometry RGS19-Galphao binding; actives lie on both sides; in the data active = response below about 50% or above about 160%; inactive = in between
# Hits are given with their value; n = inactive; u = inconclusive; x = not tested or not shown; [ ] = another dose, or the depositor's remark. Unless noted, no rule for the calls is given here.
SMILES,RGS16-Gao,RGS7-Gao,Avidin fluor,RGS4-Gao reg,GSH fluor,RGS8-Gao reg,Avidin counter,RGS8-Gao confirm,RGS7-Gao single,RGS16-Gao conf,RGS4-Gao confirm,RGS19-Gao single,others
O=S(=O)(c1ccc(NC(=S)NN=C2CCCCC2)cc1)N1CCOCC1,n,u,n,n,n,n,x,x,x,x,x,x,
CSc1nc2ccc(S(=O)(=O)N3CCOCC3)cc2s1,n,n,n,n,n,n,x,x,x,x,x,x,
NS(=O)(=O)c1ccc(NC(=S)NCc2ccc(Cl)cc2)cc1,n,n,n,n,n,n,x,x,x,x,x,x,
S=C(Nc1ccc2c(c1)OCO2)Nc1ccc2c(c1)OCO2,n,159[activator],n,n,n,141[activator],n,n,n,n,n,n,RGS4-Gao HTS=142
Nc1c(Cl)cc(Cl)cc1C(=O)OCC(=O)N1CCCC1,4.0,9.7,n,11,n,14,n,n,n,n,n,n,
COc1ccccc1-n1c(-c2ccccc2)n[nH]c1=S,n,159[activator],n,n,n,n,n,n,176[activator],137[activator],133[activator],157[activator],RGS4-Gao HTS=106
Cc1cc(NS(=O)(=O)c2ccc(NC(NC(=O)C(C(F)(F)F)C(F)(F)F)(C(F)(F)F)C(F)(F)F)cc2)no1,n,155.4[activator],n,n,n,n,n,n,n,n,n,n,RGS4-Gao HTS=101.2
CN1C(=O)CSc2ccc(NC(=O)N3CCC(N4CCCCC4)CC3)cc21,278.5[activator],n,n,n,n,n,n,n,64.4,n,n,n,RGS4-Gao HTS=109.4
C=CCn1c(SCC#N)nnc1-c1ccc2ncccc2c1,n,u,n,n,x,n,x,x,x,x,x,x,
CC(C)N1CCC(=NNC(=O)c2ccc(Br)o2)CC1,n,n,n,n,n,n,x,x,x,x,x,x,
COc1ccc(C(=O)/C=C/c2ccc(OC(=O)c3cc(OC)c(OC)c(OC)c3)cc2)cc1,n,n,n,n,n,159[activator],n,n,n,n,n,n,RGS4-Gao HTS=120
CCc1ccc(NC(=O)CSc2nnc(Cn3c(=O)sc4ccccc43)n2C)cc1,n,n,n,n,n,n,x,x,x,x,x,x,
O=C(CSc1nccc(=O)[nH]1)c1cc2ccccc2o1,n,u,n,n,x,n,x,x,x,x,x,x,
C=CCn1c(COc2ccccc2)nnc1SCC(=O)Nc1ccc(S(N)(=O)=O)cc1,n,n,n,n,n,n,x,x,x,x,x,x,
Cc1cc([N+](=O)[O-])ccc1NC(=O)CSc1nccc(=O)[nH]1,n,n,n,n,n,n,x,x,x,x,x,x,
COC(=O)c1ccc(Oc2ccc3nncn3n2)cc1,n,n,n,n,n,n,x,x,x,x,x,x,
O=C(Cc1ccccc1)Nn1c(O)c(/C=C2\C=Nc3ccccc32)sc1=S,262[activator],n,n,n,n,n,n,n,n,n,n,n,RGS4-Gao HTS=99
CC(=O)C1=C(C)NC(=S)NC1c1cc([N+](=O)[O-])ccc1O (stereo unspecified),n,u,n,n,x,n,x,x,x,x,x,x,
CNc1nc(-c2ccc3c(c2)CCN3C(=O)c2ccc(F)cc2)cs1,n,n,n,n,n,n,x,x,x,x,x,x,
CN(C)c1cccc(C(=O)Nc2cc(C(F)(F)F)ccc2-n2cnc3ccccc32)c1,197[activator],n,n,n,n,n,n,n,n,n,n,n,RGS4-Gao HTS=106
CCOC(=O)c1c(NC(=O)CSc2nc3ccccc3o2)sc(C(C)=O)c1C,-3.6,2.6,n,1.8,n,7.6,n,n,n,n,n,n,
Cn1c(=O)c2c(nc(OCC3COC(C)(C)O3)n2Cc2ccccc2F)n(C)c1=O (stereo unspecified),n,164.3[activator],n,165.4[activator],n,145.0[activator],n,n,n,n,n,n,
CN(C)/C=C/C(=O)c1cnc(-c2ccc(Cl)cc2)s1,-6.2,2.5,n,3.1,n,7.8,n,n,n,n,n,n,
CCOC(=O)N=Nc1c(O)n(C)c2ccccc12,n,186[activator],121,n,n,n,n,n,66,n,72,n,RGS4-Gao HTS=137
CCOc1ccc(N(C)S(=O)(=O)c2ccc(C)c(C(=O)OCC(=O)c3c[nH]c4ccccc34)c2)cc1,n,n,n,n,n,n,x,x,x,x,x,x,
SMILES,RGS16-Gao,RGS7-Gao,Avidin fluor,RGS4-Gao reg,GSH fluor,RGS8-Gao reg,Avidin counter,RGS8-Gao confirm,RGS7-Gao single,RGS16-Gao conf,RGS4-Gao confirm,RGS19-Gao single,others
Cn1nc(Oc2nc(N3CCOCC3)nc(N3CCOCC3)n2)ccc1=O,n,-4.9,n,-23,n,12,n,n,n,n,n,n,
COc1cccc(-c2cnc(NCc3cc(Cl)ccc3O)n2C)c1,n,160[activator],55,n,n,n,x,x,x,x,x,x,RGS4-Gao HTS=117
O=C(CSc1ncn[nH]1)c1cc2ccccc2o1,219[activator],243[activator],n,265[activator],n,n,n,n,n,n,n,n,
CCC(=O)N1CCN(c2ccc(Cl)cc2NC(=O)c2ccc3c(c2)OCCO3)CC1,-0.4,2.0,n,0.4,n,6.1,n,n,n,n,n,n,
Cc1ccc(NC(=O)COC(=O)c2ccc(OCc3c(C)noc3C)cc2)cc1S(=O)(=O)N1CCOCC1,n,n,n,n,n,n,x,x,x,x,x,x,
COCc1cc(C)nc(SCC(=O)Nc2ccc(C)c(C)c2)c1C#N,-63,n,n,n,n,n,x,x,x,x,x,x,RGS4-Gao HTS=100
Cc1ccc(/C=N/N=C2/NC(=O)CS2)o1,n,n,n,n,n,n,x,x,x,x,x,x,
CCC(=O)N1CCN(c2ccc(NC(=O)c3ccc4c(c3)OCCO4)cc2)CC1,n,n,n,n,n,n,x,x,x,x,x,x,
Cc1cc(C)cc(NC(=S)NCc2ccc(S(N)(=O)=O)cc2)c1,n,x,x,n,n,n,n,n,n,n,n,n,
CCOC(=O)c1c(-c2ccccc2)oc2ccc(O)c(CN(C)C)c12,n,n,n,n,n,n,x,x,x,x,x,x,
O=C(NC(=S)NCCOCc1ccc(Cl)cc1)c1cccnc1,16,n,n,n,n,n,n,n,n,n,n,n,RGS4-Gao HTS=89
O=C(Cc1coc(-c2ccc(F)cc2)n1)Nc1ccccc1,n,n,n,n,n,n,x,x,x,x,x,x,
Nc1n[nH]c(N)c1N=Nc1ccccc1,n,n,n,n,n,n,x,x,x,x,x,x,
